In the library only some 7.3% were active in any assay of this set; here they are far more common.
VACV Venus inh: vaccinia inhibition (Venus reporter). Vaccinia virus Venus reporter expression, fluorescence. Potency, µM (doses to about 36.5 µM), inactives show top-dose activity change, negative = inhibition, hits mostly inhibitors. 330,000 tested, 0.46% active. AID 720580; calls by dose curve; tested in A549 cells; note: potency is the fitted concentration of half-maximal effect; nearly all actives have a fitted effect of over 30% in size
HCMV antiviral: inhibitors of human cytomegalovirus; 410,000 tested, 4.5% active; HFF cells, HCMV-luciferase reporter, 72 h; hits give low values; activity change, negative = inhibition, % at 57.5 µM; in the data active = activity change below about -60%; inconclusive = no clear call, values can overlap the other calls; inactive = above about -39%
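HFF cells seeded 16 h at 37C, treated with compounds, infected with luciferase-reporter HCMV at MOI 1 PFU/cell; luciferase read at 72 h post infection, normalized to buffer-only and Salinomycin controls.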
FMDV inh: foot and mouth disease virus antiviral activity; FMDV antiviral cell-based qHTS; Potency, µM (doses to about 57.9 µM), without a hit: at the highest dose activity change, negative = inhibition, most hits filed as inhibitors; 410,000 tested, 1.2% active; AID 1159524; calls by dose curve; tested in HEK293T cells; note: read-out not given here; potency is the fitted concentration of half-maximal effect; nearly all actives have a fitted effect of over 45% in size
VACV mCherry inh: vaccinia inhibition (mCherry reporter) | Vaccinia virus mCherry reporter infection, fluorescence | Potency, µM (highest dose often 36.5 µM), without a hit: top-dose activity change, negative = inhibition, usual class: inhibitors | 310,000 tested, 0.63% active | AID 720579; calls by dose curve; tested in A549 cells; note: potency is the fitted concentration of half-maximal effect; nearly all actives have a fitted effect of over 35% in size
HCV inhibitor: HCV inhibition. Huh7.5.1 HCVcc-Cre infection, luciferase reporter, 44 h. Potency, µM (doses to about 41.8 µM), inactives show at the highest dose activity change, negative = inhibition, actives largely listed as inhibitors. 340,000 tested, 3.4% active. AID 651820; active = well fitted inhibition curve with a large enough effect; inconclusive = small, poorly fitted or top-dose-only effect, or another doubt; inactive = no such curve, though single readings can be large or run the other way; note: potency is the fitted concentration of half-maximal effect
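Infectious HCV cell culture screen: compound-treated cells (1,000/well, pre-plated 4 h) are infected with HCVcc-Cre at roughly 0.5 moi and grown 44 h. Infection is quantified by luciferase signal after 15 min substrate incubation at room temperature.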
Starred values were filed as active, the others as inactive; i = inactive; ? = inconclusive; . = not tested or not shown; + = active, no number; [ ] = remark or other dose. % is set by controls: 0 for no effect and ±100 for the full control effect.

SMILES	VACV Venus inh	HCMV antiviral	FMDV inh	VACV mCherry inh	HCV inhibitor
O=C(Cn1cc(SCc2cccc(F)c2)c2ccccc21)N1CCCC1	-20%	29	12%	-14%	.
O=[N+]([O-])c1cccc(S(=O)(=O)c2ccc(N3CCCCC3)c([N+](=O)[O-])c2)c1	-16%	-20	?	i	8.9µM*
O=C(OCC(=O)C12CC3CC(CC(C3)C1)C2)c1ccc(O)cc1O	-20%	-26	-1%	-27%	-21%
CCOc1ccc(-c2nc(N)ncc2-c2ccc(OC)cc2)c(O)c1	?	23	-13%	?	?
O=c1cc[nH]c(=S)[nH]1	-8%	.	?	-12%	.
CCOc1cccc(-c2nnc3sc(C4CCCCC4)nn23)c1	.	?	-15%	.	-18%
CN(C)C(=O)Oc1cccc(OCc2n(C)c3ccccc3[n+]2C)c1	-6%	-19	-13%	-9%	16%
CC(=O)Nc1ccc(C(=O)Nc2cc(C(F)(F)F)ccc2-n2cnc3ccccc32)cc1	-22%	47	-4%	-12%	1%
Cc1cccc(C(=O)NC2(C(F)(F)F)N=C(c3ccccc3)N(C3CCCCC3)C2=O)c1 (configuration not stated)	-11%	4	-28%	4%	.
Cc1ncc(CO)c(/C=N/NC(=S)Nc2ccc(C(C)C)cc2)c1O	-2%[7.34 µM]	5	-9%	-20%[7.34 µM]	11µM*
CC1CCC2(CC1)NC(=O)N(CC(=O)Nc1cccc(S(=O)(=O)N3CCOCC3)c1)C2=O (configuration not stated)	-4%[7.34 µM]	0	-7%	0%[7.34 µM]	-17%
COc1cccc(COC(=O)CSCC(=O)Nc2ccc(C)cc2)c1OC	-2%	-17	-1%	-16%	.
Cc1nn(-c2ccccc2)c2nc(C3CC3)cc(C(=O)Nc3ccccc3F)c12	-28%	-27	-14%	-27%	.
CNCC(O)Cn1c2c(c3ccccc31)CCCC2 (configuration not stated)	.	0	-13%	.	10µM*
CN1CCN(CCCNC(=O)c2ccc(/C=C3\Sc4ccccc4N(Cc4ccc(F)cc4)C3=O)cc2)CC1	.	-67*	19%	.	?
NC(=O)N=Nc1c2[nH]c3ccccc3nc-2c2ccccc12	-12%	-99*	?	i	?
COc1cccc(Nc2ncc3nc(CCc4ccccc4)c(=O)n(Cc4cccs4)c3n2)c1	.	.	-16%	.	.
O=C(CCl)Nc1ccccc1Sc1ccc(Cl)cc1	.	-103*	32µM*	.	?
Cc1nnc(N/N=C/c2ccccc2O)n1N	?	-104*	26%	?	22%
CCOC(=O)c1ccccc1Nc1cc(C)nc2nc(-c3ccco3)nn12	-17%	44	0%	-15%	.
O=C1OC(Nc2ccc3c(c2)OCO3)c2ccccc21 (configuration not stated)	?	-97*	?	?	?
COc1ccc(OC)c(-c2csc(NC(=O)C3c4ccccc4Oc4ccccc43)n2)c1	-17%	-66*	-24%	-12%	?
Cc1ccc(-c2noc(CCC(=O)Nc3cc(C)ccn3)n2)cc1	-14%	-71*	-14%	.	22%
O=C(Nc1nnc(-c2ccc(F)cc2)o1)c1cccc([N+](=O)[O-])c1	?	-98*	19%	?	13µM*
Cc1cccc(NC(=O)CNC(=O)C23CC4CC(CC(Cl)(C4)C2)C3)n1	-15%	-4	-12%	-14%	2%
SMILES	VACV Venus inh	HCMV antiviral	FMDV inh	VACV mCherry inh	HCV inhibitor
COc1ccc(/C=C\C(=O)c2c(O)ccc3c(C)cc(=O)oc23)cc1	-14%	?	?	-9%	-11%
Nc1nonc1-n1nnc(C(=O)N/N=C/c2ccc(Br)cc2)c1-c1ccc2c(c1)OCO2	-15%	+	15%	-12%	-2%
COC(=O)c1c(-c2cc(OC)cc(OC)c2)sc2ccc(OC)cc12	-16%	1	14%	-16%	13µM*
COc1ccc(-c2cc(-c3c(O)c(OC)c4occc4c3OC)[nH]n2)cc1	.	113	3%	.	32µM*
CN1CCN(CCCN(Cc2cccs2)C(=S)Nc2ccc(Cl)cc2)CC1	-22%	2	27%	-4%	?
COc1ccc(OC)c(NC(=O)c2nc(SCc3ccc(F)cc3)ncc2Cl)c1	-1%	29	-7%	-10%	.
CC1(C(=O)NCc2ccc(Cl)cc2)CCN1C(=O)c1cccc(F)c1 (configuration not stated)	-13%	8	-15%	-15%	.
CC(=O)Nc1ccc(C(=O)N/N=C/c2ccc(F)cc2)cc1	.	-28	3%	.	8%
CCOC(=O)c1c(C)n(-c2ccccc2)c2ccc(O)cc12	-20%	?	?	-23%	10µM*
O=C(CCl)Nc1cccn2ncnc12	7.9µM*	-60*	-9%	.	?
CN(Cc1ccccc1)S(=O)(=O)c1ccc(F)c(C(=O)Nc2cc(Cl)cc(Cl)c2)c1	-7%	-15	-10%	-8%	.
O=C1C(Cl)=C(NCCCO)C(=O)c2ccccc21	-10%	-29	?	.	13µM*
O=C1NC(=O)c2cc(NC(=O)c3cccc4ccccc34)ccc21	-18%	-85*	4%	7%	12%
Cc1cc(C)c(C)c(S(=O)(=O)NCC(=O)NCC2CCCCC2)c1C	-3%	-62*	34%	?	19%
Cn1c(=O)c2c(nc(NCCc3ccccc3)n2Cc2ccc(Cl)c(Cl)c2)n(C)c1=O	-14%	11	-18%	-18%	.
O=C(Nc1cccc(Oc2ccccc2)c1)c1ccc(-n2cncn2)c2ccoc12	-6%	10	-2%	i	.
CCc1cc2c(nc1CC)CCCN2S(=O)(=O)c1ccc(C#N)cc1	.	24	.	.	.
CC(=O)NC(c1cccc([N+](=O)[O-])c1)c1ccc2cccnc2c1O (configuration not stated)	?	-102*	-26%	?	1.8µM*
COc1ccccc1-c1c(C)nn2c(-c3ccccc3)cc(C)nc12	?	-68*	?	-12%	5µM*
CCN(CC)c1nc2ccccc2nc1C(C#N)C(=O)NCCCOC (configuration not stated)	-20%	0	?	.	7.1µM*
C=CCN1C(=O)c2ccc(C(=O)N(C)CC(=O)Nc3cccc(F)c3)cc2C1=O	-2%	8	-9%	-10%	-1%
COc1ccc(CN(C)Cc2nc3scc(-c4ccccc4)c3c(=O)[nH]2)cc1OC	-21%	-60*	?	-20%	-13%
N#CCSc1nc(Nc2ccc3c(c2)OCO3)c2ccccc2n1	.	-63*	22µM*	.	8.9µM*
COc1ccc2nc(NC(=O)CSc3cn[nH]n3)sc2c1	-7%	66	35%	-21%	13µM*

Source: PubChem
